Screening results from PubChem BioAssay.
PKM2 inhibitor – qHTS Assay for Inhibitors of Human Muscle isoform 2 Pyruvate Kinase. Pyruvate kinase PKM (Homo sapiens), P14618. purified PKM2, ATP generation, Kinase-Glo luminescence. Potency, µM (highest dose often 57.5 µM), for inactives: at the top dose activity change, negative = inhibition, hits mostly inhibitors. 260,000 tested, 0.058% active. AID 1634, 2009; active = well fitted inhibition curve with a large enough effect; also: nearly all actives have a fitted effect of over 60% in size
Target sequence (P14618 whole entry, looked up, canonical isoform): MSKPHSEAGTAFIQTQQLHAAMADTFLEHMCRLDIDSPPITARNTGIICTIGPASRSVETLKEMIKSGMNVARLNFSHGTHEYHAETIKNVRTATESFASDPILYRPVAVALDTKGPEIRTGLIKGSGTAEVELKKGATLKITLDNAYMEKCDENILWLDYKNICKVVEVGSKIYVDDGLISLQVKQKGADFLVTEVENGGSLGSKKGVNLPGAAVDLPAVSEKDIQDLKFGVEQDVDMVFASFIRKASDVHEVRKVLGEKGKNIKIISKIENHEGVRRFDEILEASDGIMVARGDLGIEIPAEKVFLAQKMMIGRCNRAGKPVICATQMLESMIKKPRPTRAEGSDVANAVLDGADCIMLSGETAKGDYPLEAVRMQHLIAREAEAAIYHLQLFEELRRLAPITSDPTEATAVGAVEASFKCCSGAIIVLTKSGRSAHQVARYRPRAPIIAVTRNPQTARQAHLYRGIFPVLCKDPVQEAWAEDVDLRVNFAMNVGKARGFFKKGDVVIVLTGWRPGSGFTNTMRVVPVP
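Enzyme run at intermediate activity with final 0.1 mM ADP, 0.5 mM PEP (50 mM imidazole pH7.2, 50 mM KCl, 7 mM MgCl2), incubated 1 h at r.t. ATP formed read by Kinase-Glo luminescence, normalized to no-enzyme (full inhibition) and uninhibited wells.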
An asterisk follows results filed as active. The full list was thinned out, with hits kept by preference. Potency is read from the fitted curve at half-maximal effect.

SMILES | PKM2 inhibitor
CC(=O)C1=C(O)C(=O)N(Cc2cccnc2)C1c1ccc(O)cc1 (configuration not stated) | 61%
COc1ccc(/C(N)=N/OC(=O)c2ccco2)cc1 | 18µM*
O=C(O)c1cc(NC(=O)c2cccc(C(=O)Nc3cc(C(=O)O)cc(C(=O)O)c3)c2)cc(C(=O)O)c1 | 13µM*
NC(=O)COC(=O)c1cc(=O)[nH]c2ccc(S(=O)(=O)Nc3ccc(F)cc3)cc12 | 46%
C(=N\Nc1nc2ccccc2[nH]1)/c1ccccn1 | 14µM*
CCn1c(CC(=O)Nc2ccccc2OC)nnc1SCC(=O)Nc1ccccc1F | 83%
Nc1nonc1NC(=O)CSc1nc2ccccc2s1 | 58%
COc1cc(/C=N/Nc2nc3ccccc3[nH]2)cc(Br)c1OCC(=O)N(C)C | 35%
COc1ccc(-c2csc(NC(=O)c3cccs3)c2C(=O)O)cc1OC | 22µM*
Cn1c(=O)n(Cc2ccc(F)cc2)c(=O)c2c1nc1n2CCCN1Cc1ccccc1 | 46%
O=C(c1ccc2c3n(nc2c1)-c1ccccc1CO3)N1CCOCC1 | 14µM*
COc1ccccc1N1CCN(C(=O)c2ccc(NS(=O)(=O)c3ccc(C)cc3)cc2)CC1 | 120%
Cc1nn(C)cc1CN(C)C(=O)c1cc2nc(-c3ccco3)cc(C(F)(F)F)n2n1 | 37%
Cc1noc(C)c1COc1cccc(C(=O)Oc2ccc3c(c2)OCO3)c1 | 1%
Nc1nc(-c2ccccc2)cn1N | 78%
O=C(CSc1ncn[nH]1)Nc1ccc(Br)cc1F | 9%
Nc1ccc2nc(CCCCCCc3nc4ccc(N)cc4[nH]3)[nH]c2c1 | 99%
COc1ccccc1CNC(=S)Nc1ccc2nc(N3CCN(C)CC3)cc(C)c2c1 | 71%
CCCCC1=CC2=C(c3ccco3)C(=O)C(C)(OC(=O)c3ccc(OC)cc3)C(=O)C2=CN1c1ccccc1 (configuration not stated) | 30%
O=C(c1ccc2c(=O)n(Cc3ccco3)c(=S)[nH]c2c1)N1CCN(c2ccccc2)CC1 | 93%
CCOc1ccc(-c2nnc(SCC(=O)Nc3cc(C)on3)o2)cc1 | 28%
Cc1nnc(-c2cccc(Br)c2)c2cn(-c3ccc(Br)cc3)nc12 | 1%
CCN(CC)c1ccc(/C=N/NC(=O)c2ccoc2C)cc1 | 28µM*
Cc1ccsc1C(=O)N/N=C/c1ccc2c(c1)OCO2 | 13µM*
Cc1ccc(C(=O)O/N=C(\N)c2nonc2N)cc1 | 13µM*
SMILES | PKM2 inhibitor
CCc1ccccc1NS(=O)(=O)c1cc2c(cc1C)n(C)c(=O)c(=O)n2C | 81%
CCOC(=O)N1CCN(S(=O)(=O)c2ccc(OCC)cc2)CC1 | 35%
CC(C)CCOP(=O)(c1ccc(N(C)C)cc1)C(O)c1ccccc1F (configuration not stated) | 6%
COC(=O)c1nc(N)sc1-c1ccc(Cl)c(Cl)c1 | 52%
O=C(c1ccc(Cn2cc(Cl)c([N+](=O)[O-])n2)cc1)N1CCN(Cc2ccccc2)CC1 | 38%
CC(=O)N=C1SC2CS(=O)(=O)CC2N1c1ccc(-c2nc3ccc(C)cc3s2)cc1 (configuration not stated) | 55%
N#CCn1cnc2sc(-c3ccccc3)cc2c1=O | 31%
CCOc1ccc2nc(S(N)(=O)=O)sc2c1 | 43%
O=C1c2oc3ccc(Cl)cc3c(=O)c2C(c2cccc(Br)c2)N1CCO (configuration not stated) | 38%
Cc1cccc(N2CCN(C(=O)c3ccc(NS(=O)(=O)c4c(C)noc4C)cc3)CC2)c1C | 35%
O=C(Nc1cccc([N+](=O)[O-])c1)C12CC3CC(C1)CC(n1cnc([N+](=O)[O-])n1)(C3)C2 | 48%
O=C(Cn1nnc(-c2ccc3c(c2)OCO3)n1)NCc1ccccc1 | 85%
COc1cccc(-n2cn[nH]c2=S)c1 | 14µM*
CCn1c(=O)c(=O)n(CC)c2cc(S(=O)(=O)Nc3ccc(C)cc3)ccc21 | 126%
Nc1ccnn1Cc1cccnc1 | -4%
c1cc(-c2nnc(-c3ccncc3)o2)ccn1 | 72%
COc1ccc(/C=C/C(=O)NCCNC(=O)c2ccccc2)cc1OC | 38%
CC(=O)c1cnc2nc(SCc3ccccc3C)nn2c1C | 71%
Cc1cc(C)n2nc(SCc3cc(=O)oc4ccc5ccccc5c34)nc2n1 | 94%
COc1ccc(-c2cc(=O)[nH][nH]2)cc1 | 51%
Cc1ccc(N=Cc2c(C)[nH]n(-c3nc4ccccc4[nH]3)c2=O)cc1 | 10µM*
C=CCN1C(=O)N/C(=C/c2ccc(N3CCOCC3)o2)C1=O | 45%
CCOC(=O)c1c(NC(=S)N2CCCCC2)sc2c1CCN(C(=O)OCC)C2 | 6%
O=C1C=C(c2ccccc2)C[C@H](c2cccs2)[C@H]1n1cnc([N+](=O)[O-])c1 | 44%
c1ccc(C2=NNC(=NC3CC3)SC2)cc1 | 14µM*
SMILES | PKM2 inhibitor
CN(C)n1cccc1/C=C(\C#N)S(=O)(=O)c1cccc(Cl)c1 | -1%
O=C(O)c1cc(N2CCOCC2)nc2ccccc12 | 31%
Cc1ccc(-c2nc3ncccn3c2Nc2ccccc2C)o1 | 69%
CC(=O)c1c(C)[nH]c(C(=O)Nc2ccc(Cl)c(S(=O)(=O)N(C)C)c2)c1C | 60%
COc1ccc(S(=O)(=O)NCc2c(-c3ccccc3)noc2C)c(OC)c1 | 78%
CCOC(=O)N1CCN(Cc2nc(-c3cccs3)no2)CC1 | 124%
CCOC(=O)c1c(-c2ccc(C)o2)csc1NC(=S)NC(=O)c1cccs1 | 37%
O=C(Nc1ccc(N2CCCCC2)cc1)c1ccccn1 | 16µM*
C#CCOC(=O)Nc1ccc(=O)n(Cc2c(Cl)cccc2Cl)c1 | 57%
COc1ccc(Cn2c3nc4ccccc4nc3c3c(=O)n(Cc4ccco4)cnc32)cc1 | 7%
Cn1c(NCc2ccco2)nc2c1c(=O)n(Cc1ccc(Cl)cc1)c(=O)n2C | 36%
COCCn1c(-c2ccc(C#N)cc2)nc2c1c(=O)[nH]c(=O)n2Cc1ccccc1 | 78%
CC(=O)Oc1ccc(C(=O)[C@H]2[C@H]3C(=O)N(c4ccc(C)cc4C)C(=O)[C@H]3[C@@H]3C=CC=NN32)cc1 | 53%
O=C(Nc1ccccn1)c1cc2ccccc2o1 | 13µM*
CC1(C)Cc2ccccc2C(/C(=N\Nc2cccc(Cl)c2)C(N)=O)=N1 | -9%
Cn1c(OCc2cccnc2)nc2c1c(=O)n(Cc1ccc(F)cc1)c(=O)n2C | 44%
Cc1ccc(S(=O)(=O)N2CCN(C(=O)Cc3ccccc3)CC2)cc1 | 45%
C=C(C)CN=c1scc(C)n1/N=C/c1ccco1 | 2%
O=C(CN1CCN(c2ccc(O)cc2)CC1)Nc1ccc2c(c1)OCCO2 | 35%
COc1ccc(CN2C(=O)/C(=C/c3ccc(-c4ccc(Cl)c(C(=O)O)c4)o3)SC2=S)cc1 | 51%
O=C(c1ccc(Cl)c(S(=O)(=O)N2CCCCCC2)c1)N1CCOCC1 | 39%
COc1ccc(C2=CC(=O)C=CC2=O)cc1 | 18µM*
Cc1cccc(N2C(=O)/C(=C\c3ccc(C(=O)O)cc3)c3ccccc3C2=O)c1 | 33%
COc1ccc2nc(C)cc(Nc3ccc(C)cc3)c2c1 | -1%
Cc1ccc(CNC(=O)c2coc(=O)c3ccccc23)o1 | 67%
SMILES | PKM2 inhibitor
Cc1c(C(=O)OCCOC(C)C)[nH]c2c1C(=O)CC(c1ccco1)C2 (configuration not stated) | 40%
N#CCCn1c(SCC(=O)NCC2CCCO2)nc2ccccc21 (configuration not stated) | 90%
COc1cc(/C=N\Nc2nc(-c3ccc(C)cc3)c(NC(C)=O)s2)ccc1O | 72%
Cc1cc2oc(=O)sc2cc1NS(=O)(=O)c1cccc2cccnc12 | 81%
O=C(COc1ccc(Cl)cc1Cl)NC(=S)Nc1ccc(CN2CCOCC2)cc1 | 36%
COc1ccc(-c2cc3nc(C)cc(N)n3n2)cc1 | 14µM*
